From PubChem
Hits are enriched below; roughly 2.9% of the tested compounds scored in any of these assays.
H9c2 protect = cardioprotection against H2O2-induced cell death, primary screen, uHTS, H9c2 cells, ATPLite luminescence | actives 0.63% (n = 360,000) | H9c2 cardiomyocytes, H2O2 injury protection, 2 h | protection from H2O2 cell death, % at 20 µM;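 active means compounds giving at least 50% protection of heart cells from peroxide-induced death in the single-dose screen, raw or plate-pattern-corrected value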;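 further: 0% = DMSO wells with peroxide and 100% = DMSO wells without peroxide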
NadD inh = inhibitors of S. aureus NadD, primary screen, biochemical, colorimetric, uHTS. Nicotinate-nucleotide adenylyltransferase NadD (Staphylococcus aureus N315). purified NadD enzyme, colorimetric absorbance read-out. inhibition, % at 20 µM. actives 0.78% (n = 360,000). AID 602399, 2012; in the data active means inhibition above about 26%
H9c2 TAG inh = inhibitors of triacylglycerol accumulation, primary screen, cell-based, uHTS, fluorescence, H9c2 | H9c2 cells, Nile Red lipid (TAG) fluorescence; cells loaded with 200 µM oleic acid | inhibition, % at 12.5 µM | actives 0.66% (n = 230,000) | AID 651582, 2012;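 active means pattern-corrected inhibition of lipid staining of at least 50% with the nuclear-stain viability signal not falling by more than 50%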;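 further: 0% = DMSO wells and 100% = triacsin C control wells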
A3A deaminase = APOBEC3A ssDNA deaminase inhibitors, primary screen, selectivity assay for APOBEC3G inhibitor project, biochemical, FAM/TAMRA oligo cleavage fluorescence. actives 0.41% (n = 330,000). inhibition, % at 20 µM. DNA dC->dU-editing enzyme APOBEC-3A (Homo sapiens), P31941. recombinant A3A, FAM/TAMRA ssDNA deamination fluorescence;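 active means at least 40% inhibition at 20 µM here, with at most 30% in a related deaminase screen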;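 further: plate controls were A3A with DMSO for no effect and wells lacking A3A enzyme for full effect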
Target sequence (P31941 whole entry, looked up): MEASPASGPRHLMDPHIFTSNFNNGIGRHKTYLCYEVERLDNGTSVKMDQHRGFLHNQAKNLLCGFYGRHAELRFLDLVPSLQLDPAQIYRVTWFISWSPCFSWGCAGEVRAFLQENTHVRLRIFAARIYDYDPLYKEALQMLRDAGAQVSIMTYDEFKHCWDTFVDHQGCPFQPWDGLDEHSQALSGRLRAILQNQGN
A3G deaminase = APOBEC3G DNA deaminase inhibitors, primary screen, biochemical, fluorescence, single-stranded DNA substrate, uHTS; recombinant A3G, ssDNA deamination FAM/TAMRA fluorescence; DNA dC->dU-editing enzyme APOBEC-3G (Homo sapiens), Q9HC16; inhibition, % at 20 µM; actives 0.28% (n = 330,000);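 active means inhibition of at least 40% at 20 µM, with no more than 30% in the related APOBEC3A deaminase screen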;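 further: plate controls were DMSO wells with A3G for no effect and wells lacking A3G enzyme for full effect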
PfGluPho inh = PfG6PD enzyme inhibitors, primary screen, biochemical, fluorescence intensity, uHTS. PfGluPho enzyme, NADPH resazurin-diaphorase fluorescence. inhibition, % at 20 µM. actives 0.78% (n = 350,000);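 active means inhibition reaching at least a set limit at 20 µM in the primary screen, cut at about 59% in these data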;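 further: 0% = DMSO wells with substrate and 100% = DMSO wells lacking glucose-6-phosphate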
A3A conf = APOBEC3A deaminase inhibitors, retest, confirmation, selectivity assay for APOBEC3G inhibitor project, biochemical, single concentration, fluorescence readout; shares compounds with A3A deaminase; recombinant A3A, ssDNA deaminase UDG fluorescence assay; inhibition, % at 20 µM; actives 63% (n = 1,400); AID 493151, 2011;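 active means inhibition reaching a set limit, 80% of the first screen's cutoff, at 20 µM in any replicate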;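 further: plate controls were DMSO wells with A3A for no effect and wells lacking A3A enzyme for full effect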
UDG A3A counter = E. coli UDG inhibitors, confirmation, counter-screen for APOBEC3A inhibitor project, biochemical, single concentration, fluorescence, FAM/TAMRA oligo | shares compounds with A3A deaminase | UDG counterscreen, FAM/TAMRA uracil oligo fluorescence | inhibition, % at 20 µM | 1,000 tested, under 10 active; call rule not given here
* hit, by the source's call; / = no result shown.

SMILES	H9c2 protect	NadD inh	H9c2 TAG inh	A3A deaminase	A3G deaminase	PfGluPho inh	A3A conf	UDG A3A counter
Cn1c(SCC(=O)N2CCOCC2)nnc1-c1cccc(NC(=O)c2ccccc2)c1	3	14	/	64*	20	8	66*	-2
COc1cc(C(N)=O)cc(Br)c1OC	6	0	6	44*	17	7	47*	1
CCc1ccccc1N(CC(=O)NC(C)C)C(=O)CCC(=O)Nc1nccs1	11	5	/	-1	-2	23	/	/
CC(=O)Nc1ccc2c(COC(=O)CC3Sc4ccccc4NC3=O)cc(=O)oc2c1 (stereo not drawn)	23	7	-11	50*	16	-11	51*	5
CC(=O)c1ccc[n+](CC(=O)NC(C)c2ccccc2)c1 (stereo not drawn)	-3	1	/	62*	10	4	64*	-3
O=c1cc(N2CCOCC2)[nH]c(=O)n1C1CCCCC1	0	-3	-1	-2	0	5	/	/
COc1ccc(/C=C/C(=O)N(CCC(N)=O)c2ccccc2)cc1S(=O)(=O)N1CCOCC1	9	6	-12	41*	-3	15	27*	-36
C#CCOCCOCCOCCNc1nc(N2CCOCC2)nc(N2CCN(C(=O)[C@H](CCC(=O)O)n3cc(C(N)[C@H](C)CC)nn3)CC2)n1 (stereo partly drawn)	0	-1	-11	0	10	9	/	/
O=C(NCc1nnc2c(C(F)(F)F)cc(Cl)cn12)c1cccnc1	2	0	/	-1	-3	2	/	/
O=C(COC(=O)/C=C/c1ccco1)NCc1ccco1	0	7	4	49*	26	12	36*	1
COc1cc(Cl)c(C)cc1NC(=O)CCN1C(=O)NC(C)(C)C1=O	8	-6	25	-2	-8	23	/	/
CC(C)(C)OC(=O)N1CC(O)CC1C(=O)OCC(=O)c1ccc(-c2ccccc2)cc1 (stereo not drawn)	1	18	7	83*	26	13	71*	-1
Cc1ccccc1COc1ccc(-c2nnn(CC(=O)O)n2)cc1	6	4	2	40*	-1	-7	23	2
Cc1cc(C)nc(SCc2nnc(SCC(=O)Nc3ccc(Cl)c(C(F)(F)F)c3)o2)n1	-9	1	/	70*	-2	45	-3	19
COCC(=O)N1CCC(Oc2ccc(C(=O)N(C)Cc3nccs3)cc2)CC1	0	3	/	-7	-7	3	/	/
CC(C)C[C@@H](CN1CCCC1CN1C(=S)NC[C@@H]1Cc1ccc(O)cc1)N1C[C@H](Cc2ccccc2)N(CC2CCCCCC2)C1=S (stereo partly drawn)	-22	23	74	/	/	20	/	/
Cc1c(NC(=O)CN2CCN(c3ccccc3)CC2)c(=O)n(-c2ccccc2)n1C	-17	2	/	-3	-2	-16	/	/
CCn1c(SCC(=O)O)nc2sc3c(c2c1=O)CCC3	4	-7	12	54*	17	-21	48*	6
Cc1ccc(C(=O)Nc2cc(Cl)ccc2-n2cncn2)o1	2	6	3	41*	-1	16	48*	4
COc1ccccc1C(=O)Nc1ccc(OCC(=O)N2CC(C)OC(C)C2)cc1 (stereo not drawn)	-13	-6	34	2	1	9	/	/
C=C(C)Cn1c(=O)c2c(nc3n2CC(C)CN3Cc2ccccc2)n(C)c1=O (stereo not drawn)	0	-2	/	-2	1	-14	/	/
CCCOc1ccc(C(=O)Nc2ccccc2[N+](=O)[O-])cc1	-14	-2	-9	76*	-2	10	-8	-3
CCN1/C(=C/c2cccc[n+]2C)Sc2ccc(OC)cc21	-20	9	/	53*	15	4	87*	-2
